Compound activity as filed in PubChem BioAssay.
Compounds with a hit are over-represented: about 2.6% of the library has one in this group of screens.
TRPV1 agonist: HTS Assay for Compounds that Act as Agonists of the Vanilloid Receptor 1; TRPV1-expressing cells, Fluo-8 calcium influx, agonist mode; activation, % at 8.33 µM; hit rate 0.19% among 320,000; AID 540275, 2011; in the data active = activation above about 80%; inconclusive = between about 30% and that limit
Target sequence (Q8NER1 whole entry, looked up): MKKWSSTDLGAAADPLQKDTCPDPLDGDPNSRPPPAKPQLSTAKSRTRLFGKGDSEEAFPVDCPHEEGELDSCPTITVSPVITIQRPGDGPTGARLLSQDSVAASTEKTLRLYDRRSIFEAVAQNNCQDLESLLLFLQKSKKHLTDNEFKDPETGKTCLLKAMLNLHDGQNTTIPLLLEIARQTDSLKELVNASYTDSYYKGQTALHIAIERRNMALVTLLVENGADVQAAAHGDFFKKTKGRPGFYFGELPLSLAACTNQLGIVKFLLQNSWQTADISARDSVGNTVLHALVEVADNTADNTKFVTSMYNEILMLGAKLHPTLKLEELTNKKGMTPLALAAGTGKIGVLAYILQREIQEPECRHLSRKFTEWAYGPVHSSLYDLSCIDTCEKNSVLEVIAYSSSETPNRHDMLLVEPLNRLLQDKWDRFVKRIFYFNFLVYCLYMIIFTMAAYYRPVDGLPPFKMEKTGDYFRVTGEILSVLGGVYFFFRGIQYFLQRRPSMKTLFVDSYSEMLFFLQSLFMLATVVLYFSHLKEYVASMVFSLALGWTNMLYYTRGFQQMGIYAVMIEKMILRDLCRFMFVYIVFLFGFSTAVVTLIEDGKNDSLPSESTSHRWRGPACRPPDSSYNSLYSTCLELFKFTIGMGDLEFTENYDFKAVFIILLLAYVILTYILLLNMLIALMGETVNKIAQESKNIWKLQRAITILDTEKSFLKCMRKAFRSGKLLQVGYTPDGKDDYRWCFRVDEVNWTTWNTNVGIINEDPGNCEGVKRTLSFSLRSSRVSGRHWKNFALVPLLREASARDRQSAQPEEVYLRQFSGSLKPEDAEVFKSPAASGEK
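Cells expressing TRPV1 were dye-loaded with Fluo-8 and read kinetically: 10 s baseline, 3 min after compound (agonist portion), then 2 min after EC20 capsaicin (allosteric enhancer portion). Calcium-bound dye fluorescence at 480/520 nm.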
TRPV1 potentiator: HTS Assay for Compounds that Act as Potentiators of the Vanilloid Receptor 1 | Transient receptor potential cation channel subfamily V member 1 (Homo sapiens), Q8NER1 | hit rate 0.02% among 320,000 | potentiation, % at 8.33 µM | AID 540277, 2011 | TRPV1-expressing cells, Fluo-8 calcium influx, capsaicin EC20 potentiation; in the data active = potentiation above about 80%; inconclusive = between about 30% and that limit
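Cells expressing TRPV1 were dye-loaded with Fluo-8 and read kinetically: 10 s baseline, 3 min after compound (agonist portion), then 2 min after EC20 capsaicin (allosteric enhancer portion). Calcium-bound dye fluorescence at 480/520 nm.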
hERG WT inh: qHTS for Inhibitors of KCHN2 3.1: Wildtype qHTS; activity change, % at 1.84 µM; Voltage-gated inwardly rectifying potassium channel KCNH2 (Homo sapiens), Q12809; U2OS, BacMam KCNH2, thallium flux FluxOr; active compounds read low; hit rate 0.37% among 340,000;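 active = maximum activity change below -70%; inconclusive = maximum activity change between -70% and -50%; inactive = maximum activity change above -50%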
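U2OS cells transduced with wild-type KCNH2 virus are loaded with FluxOr dye for 45 min, and thallium flux is measured in kinetic reads before and after stimulation buffer. Rate constants are normalized to DMSO controls.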
KCNH2 3.1 block: qHTS for Inhibitors of KCHN2 3.1: Mutant qHTS; AID 720553, 2013; activity change, % (tested at about 1.8 µM); Potassium voltage-gated channel subfamily H member 2, brain isoform KCNH2 3.1 (human); hit rate 0.95% among 340,000; U2OS KCNH2 3.1, thallium flux FluxOr; active compounds read low;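 active = maximum activity change below -70%; inconclusive = maximum activity change from -70% to -50%; inactive = maximum activity change above -50%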;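 also: thallium influx rate constant from kinetic fluorescence after stimulation buffer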
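U2OS cells transduced with KCNH2 3.1 mutant virus (1.77 x 10^8 /mL, 4 h), plated overnight at 37 C, loaded 45 min with FluxOr dye plus Red40 quencher. Thallium flux rate constant from kinetic reads after stimulation buffer, normalised to controls.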
p53 reactivator: qHTS assay for re-activators of p53 using a Luc reporter. H1299 p53-A138V BP100-luciferase reporter, luminescence, 24 h. AID 504706, 2011. hit rate 0.063% among 320,000. Potency, µM (highest dose often 92.2 µM), hits mostly activators; active = well fitted activation curve with a large enough effect; inconclusive = small, poorly fitted or top-dose-only effect; inactive = no such curve, though single readings can be large or run the other way; also: nearly all actives have a fitted effect of over 45% in size
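p53-null H1299 cells stably carrying temperature-sensitive p53-A138V and a BP100-luciferase reporter were pinned with compounds (4-point, 1:5 series) and held 24 hrs at 37 deg C. Luminescence was read 10 min after detection reagent.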
ClpP mod: qHTS Assay for Activators of ClpP | ATP-dependent Clp protease proteolytic subunit (Bacillus subtilis (strain 168)), P80244 | purified B. subtilis ClpP, FRET peptide cleavage, 20 min | Potency, µM (titrated, usually from 57.5 µM) | hit rate 1.9% among 340,000 | AID 651965, 2013; active = well fitted falling curve with a large enough effect; inconclusive = small, poorly fitted or top-dose-only effect; inactive = no such curve, though single readings can be large or run the other way; also: the source files actives as falling curves though it sought activators and does not explain the sign; nearly all actives have a fitted effect of over 65% in size
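ClpP 10 microg/mL final, pH 8 Tris/KCl buffer with BSA, glycerol, Tween-20; compound pinned in; FRET-FV substrate; RT 20 min; Ex320/Em430; ΔFRET vs ADEP 5.8 microM, DMSO, no enzyme.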
Large screens that a line does not name were inactive.

O=C1O[C@@H](c2ccccc2)C[C@@H](O)C(=O)CCc2ccccc21	none (no result: TRPV1 agonist, TRPV1 potentiator, hERG WT inh, KCNH2 3.1 block, p53 reactivator)
COc1ccc(OCC(=O)N2CCCC(Nc3ccc(C)c(C)c3)C2)cc1 (stereo not drawn)	KCNH2 3.1 block -87.5 (no result: TRPV1 agonist, TRPV1 potentiator, p53 reactivator)
OC(CN1C=CCc2ccccc21)c1ccc(Cl)cc1Cl (stereo not drawn)	none (no result: TRPV1 agonist, TRPV1 potentiator, hERG WT inh, KCNH2 3.1 block, p53 reactivator)
CC(C)CC(=O)N1CC=CC[C@@H](c2ccc(Cl)cc2)N(Cc2ccc(Cl)cc2)C(=O)[C@@H]1Cc1ccccc1	none (no result: TRPV1 agonist, TRPV1 potentiator, p53 reactivator)
COCc1cc(=O)n2[nH]c(C)cc2n1	ClpP mod 17.8µM
COc1ccc(NC2CCCN(C(=O)CSc3ccccc3)C2)cc1 (stereo not drawn)	TRPV1 agonist inconclusive
Cc1c(CNC2CCCCC2)c(C(=O)O)c(C)n1Cc1ccc(Cl)cc1	none (no result: TRPV1 agonist, TRPV1 potentiator, hERG WT inh, KCNH2 3.1 block, p53 reactivator)
COc1ccc(NC2CCCN(C(=O)CCc3ccccc3F)C2)cc1 (stereo not drawn)	TRPV1 agonist 81.5
C=CCn1c(COc2cccc3ccc(C)nc23)nnc1SCC(=O)O	ClpP mod 35.5µM (no result: p53 reactivator)
Cc1ccc(NC2CCCN(C(=O)CN3C(=O)c4ccccc4C3=O)C2)cc1C (stereo not drawn)	TRPV1 agonist inconclusive (no result: KCNH2 3.1 block)
C=CCn1c(COc2cccc3cccnc23)nnc1SCC(=O)O	ClpP mod 28.2µM
CCCc1cc(=O)n2[nH]c(-c3ccc(Cl)cc3)cc2n1	none (no result: p53 reactivator)
Cc1cccc(NC(=O)Nc2ccc(Oc3c(F)c(F)c(F)c(F)c3F)cc2)c1	none
COc1ccc(NC2CCCN(C(=O)CCOc3ccccc3)C2)cc1 (stereo not drawn)	TRPV1 agonist 81.7
CCN(CC(=O)NCc1cccs1)C(=O)c1cccc(S(=O)(=O)N2CC(C)OC(C)C2)c1 (stereo not drawn)	hERG WT inh -131.4, KCNH2 3.1 block -156.0 (no result: TRPV1 agonist, TRPV1 potentiator)
COCc1cc(=O)n2[nH]c(-c3ccccc3)cc2n1	p53 reactivator inconclusive, ClpP mod 25.1µM
CCOC(=O)CSc1nc2cc(OC)ccc2cc1C#N	p53 reactivator inconclusive, ClpP mod 31.6µM
Cc1ccccc1OCc1nnc(SCC(=O)O)n1Cc1ccccc1	none (no result: ClpP mod)
Cc1ccc(NC2CCCN(C(=O)CCC(=O)c3ccccc3)C2)cc1C (stereo not drawn)	TRPV1 agonist 92.5
Cc1cccc(C)c1NC(=O)C1(C)CSCC(=O)N1CCc1ccccc1F (stereo not drawn)	none (no result: TRPV1 agonist, TRPV1 potentiator, hERG WT inh, KCNH2 3.1 block, p53 reactivator)
CCCc1cc(=O)n2[nH]c(-c3ccc(C)cc3)cc2n1	p53 reactivator inconclusive, ClpP mod 14.1µM
CCCCn1c(SCc2ccccc2C#N)nc2c(sc3ccccc32)c1=O	none (no result: TRPV1 agonist, TRPV1 potentiator, hERG WT inh, KCNH2 3.1 block, p53 reactivator)
O=C1CCCCN1CCC(=O)N1CCCC(Nc2ccccc2)C1 (stereo not drawn)	none
CCS(=O)(=O)N1CC(=O)N(c2ccc(C)c(C)c2)C(C)(C(=O)NC2CCCCCC2)C1 (stereo not drawn)	none (no result: TRPV1 agonist, TRPV1 potentiator, hERG WT inh, KCNH2 3.1 block, p53 reactivator)
O=C(Nc1ccc(Oc2c(F)c(F)c(F)c(F)c2F)cc1)OC1CCN2Cc3ccccc3N=C12 (stereo not drawn)	hERG WT inh -83.2, KCNH2 3.1 block -100.2 (no result: ClpP mod)
Cc1cccc(-c2cc3nc4c(c(NCc5ccco5)n3n2)CCCC4)c1	TRPV1 agonist inconclusive, hERG WT inh inconclusive, KCNH2 3.1 block -82.8, p53 reactivator inconclusive, ClpP mod 28.2µM
CCCc1cc(=O)n2[nH]c(-c3ccccc3)cc2n1	p53 reactivator inconclusive, ClpP mod 22.4µM
O=C(CCc1cccc(Cl)c1)N1CCCC(Nc2ccccc2)C1 (stereo not drawn)	TRPV1 agonist 83.6
COCc1cc(=O)n2[nH]c(-c3cccc(Br)c3)cc2n1	p53 reactivator inconclusive, ClpP mod inconclusive
